Compound activity deposited in PubChem BioAssay by Center for Chemical Genomics, University of Michigan.
An excerpt weighted towards active compounds, which were near 0.86% of everything screened.
HIV TAR-Tat: HIV-1 TAR-Tat binding disruption; 100,000 compounds, 0.6% hits; HIV-1 TAR RNA, Tat peptide displacement FRET; stronger effect = higher value; z-score (test concentration not listed); active means z-score of 3 or more in at least 2 runs
CDC25B CDK2 inh: human CDC25B-CDK2/CyclinA binding inhibition; P30305+P24941; HTRF CDC25B-CDK2/CyclinA binding, anti-His/anti-Flag; stronger effect = higher value; z-score (no concentration beside the values); 94,000 compounds, 0.72% hits; in the data active means z-score above about 3.2
* hit, by the source's call; / = no result given.

SMILES | HIV TAR-Tat | CDC25B CDK2 inh
CCCN(CCC)C(=O)Nc1cn(CC(C)C)c(=O)c2ccccc12 | 1.89 | /
Nc1ncc(S(=O)(=O)O)s1 | / | -0.5
Cc1nc2nc(-c3ccccc3)cc(=O)n2[nH]1 | 0.51 | -1.55
O=C(Nc1nnc(-c2ccco2)s1)C(=O)c1c[nH]c2ccccc12 | 17.3* | -2.1
NCC(O)c1ccc(O)c(O)c1 (configuration not stated) | / | 5.4*
Cc1ccc(S(=O)(=O)Nc2cccc3ncccc23)cc1 | / | -1.51
O=C(O)c1ccc2nc3c(nc2c1)-c1cccc2cccc-3c12 | 5.9* | -2.6
CCOC(=O)c1c(N)n(-c2ccc(F)cc2)c2nc3ccccc3nc12 | / | -2.69
CCOC(=O)c1c(C)oc2ncnc(NC(C(=O)OCC)C(C)O)c12 (configuration not stated) | -0.22 | 1.11
O=[N+]([O-])c1ccc(N2CCN(c3ccccc3)CC2)s1 | 3.48 | /
CC(=O)Nc1ccc2nc3c(=O)[nH]c(=O)[nH]c3nc2c1 | 1.84 | 8.04*
Fc1cccc(-c2nc(-c3ccc4c(c3)nnn4C3CCCC3)no2)c1 | 0.08 | /
COc1ccc(C2C3=C(Nc4nc(N)[nH]c(=O)c42)c2ccccc2C3=O)cc1 (configuration not stated) | 3.7* | 13.8*
Cc1ccc(NC2c3ncccc3C(=O)N2Cc2ccco2)c(Br)c1 (configuration not stated) | 1.49 | /
Cc1ccc(Nc2nc(-c3ccc(O)cc3)cs2)nc1 | 1.86 | -1.6
COc1ccc(C2CC(=O)Oc3c2c(=O)n(C)c2ccccc32)cc1OC (configuration not stated) | 0.61 | 0.8
O=c1[nH]c(SCc2ccccc2F)nc2c1CCC2 | 0.61 | -1.69
CCOC(=O)C1CCCN(c2cc(NCCCC(=O)O)c3c4c(onc24)-c2ccccc2C3=O)C1 (configuration not stated) | 20.7* | 10.6*
Cc1ccc(CSCC(=O)N/N=C/c2ccccc2[N+](=O)[O-])cc1 | / | -0.65
CCc1cc2c3c([nH]c2cc1S(=O)(=O)Nc1ccc(Cl)cc1F)CCCC3=O | 4.33* | /
O=S(=O)(CCN(Cc1ccc(F)cc1)S(=O)(=O)c1ccccc1)N1CCNCC1 | 1.66 | /
Cc1nc2ccc(S(=O)(=O)NCC(=O)NCCC(C)C)cc2s1 | 1.2 | -1.8
C=CCNc1nc2c3ccccc3n(C(C)=O)c2s1 | 2.12 | -2.21
CCOC(=O)c1c(NC(=O)c2snnc2C)sc(C)c1C | 1.37 | 0.8
C(=Nc1cccc2ccccc12)c1ccccc1 | / | -2.05
SMILES | HIV TAR-Tat | CDC25B CDK2 inh
CC1CCN(S(=O)(=O)c2cn(CC(=O)NC3CCCCC3)cn2)CC1 | 0.6 | /
O=C(NCc1ccccc1)c1cccc2c3c([nH]c12)C(C(=O)O)CCC3 (configuration not stated) | 0.66 | -2.07
Cc1nc(N)sc1-c1csc(Nc2ccccn2)n1 | / | 18.2*
CCOC(=O)N1CCN(c2ccc([N+](=O)[O-])s2)CC1 | 5.15* | /
O=C(NCc1ccccc1)N1CCc2c([nH]c3ccccc23)C1c1cccnc1 (configuration not stated) | 1.1 | -0.39
COc1cc(OC)cc(C(=O)Nc2nc3c(s2)Cc2cc(OC)ccc2-3)c1 | -0.26 | -0.69
O=C(NCCN1CCCC1)C1CCN(c2nc3ccccc3n3cccc23)CC1 | -4.71 | /
CC1(C)Cc2nc3sc4c(=O)n(Cc5ccc(F)cc5)cnc4c3cc2CO1 | 0.74 | /
Cn1c(=O)c2c(c3ccccc31)OC(=O)CC2c1ccccc1 (configuration not stated) | -0.31 | -0.44
COc1ccc(/C=C(\C#N)C(N)=S)cc1 | / | 1.55
COc1ccc(C)cc1Nc1nc2ccc(C)cc2n2cnnc12 | 1.02 | 1.72
COc1ccc(Br)cc1C1CC(=O)N2CN(c3ccccc3OC)CSC2=C1C#N (configuration not stated) | 0.32 | 6.19*
Cc1ccc(C2CC(=O)N3CN(CCc4ccccc4)CSC3=C2C#N)cc1 (configuration not stated) | -0.62 | 2.66
COc1ccccc1Nc1nc(-c2c(C)nc3ccccn23)cs1 | 2.5 | -1.83
NC[C@H](O)c1ccc(O)c(O)c1 | 27.3* | 5.87*
CN1CCc2nc3sc(C(=O)Nc4cccc(Cl)c4)c(N)c3cc2C1 | -1.59 | -1.99
COc1cc(/C=C/C(=O)CC(=O)/C=C/c2ccc(O)c(OC)c2)ccc1O | 15.1* | /
CCOC(=O)C1CCN(c2ncnc3sc(C(=O)O)c(C)c23)CC1 | 15.9* | /
COc1ccc2c(c1)Cc1sc(NC(=O)c3ccc(OC)c(OC)c3)nc1-2 | -0.93 | 18.7*
O=C1c2ccccc2-c2onc3c(N4CCN(c5ccc(F)cc5)CC4)cc(NCCO)c1c23 | 2.35 | 6.3
O=C(NCc1nc(-c2ccc3c(c2)Sc2ccccc2C(=O)N3C2CC2)no1)c1ccccc1 | 1.44 | /
CC(C)c1ccc(NC(=O)C2CC3CCCN3C23C(=O)Nc2ccccc23)cc1 (configuration not stated) | 1.03 | /
COc1ccc(/C=C/C(=O)CC(=O)/C=C/c2cccc(O)c2OC)cc1O | 16.4* | /
COc1ccccc1C1CC(=O)N2C(=C1C#N)SCC2(O)c1ccccc1 (configuration not stated) | / | -6.98
CCOC(=O)c1c(NC(=O)CCN2C(=O)c3ccccc3S2(=O)=O)sc(C)c1C | / | -0.31
SMILES | HIV TAR-Tat | CDC25B CDK2 inh
CCOc1cc(C2c3c(oc4ccc(Cl)cc4c3=O)C(=O)N2Cc2ccc(F)cc2)ccc1O (configuration not stated) | 0.9 | -1.11
COc1cc(OC)c(NC(=O)C(C)Sc2nnc(-c3ccoc3C)o2)cc1Cl (configuration not stated) | 1.72 | -0.34
CCOCCc1nn2c(=O)cc(COC(=O)c3ccccc3C)nc2s1 | -1.08 | /
COc1cc(CNc2ccc3[nH]c(=O)[nH]c3c2)cc(Br)c1OCc1cccs1 | / | 8.87*
COc1ccc(-c2nc(-c3cc4cc(C)ccc4nc3OC)no2)cc1OC | -0.21 | -5.23
COc1ccc(-c2cnnc(-n3nc(C)c4c3NC(=O)CC4c3ccc(OC)cc3OC)n2)cc1 (configuration not stated) | 1.83 | -1.21
COc1ccc(-c2nc3c(c(=O)[nH]2)Cc2cc(Br)cc(OC)c2O3)cc1O | 1.72 | -1.76
CN(C)CCCNc1cc(N2CCN(C3CCCCC3)CC2)c2noc3c2c1C(=O)c1ccccc1-3 | 8.69* | -1.73
COc1ccc2ccccc2c1C1CC(=O)N2CN(Cc3ccco3)CSC2=C1C#N (configuration not stated) | 0.91 | 5.81*
Cc1cccc(Nc2nn3c(=O)c4cc5c(cc4nc3s2)OCO5)c1 | 13.1* | /
Cc1cc(-n2nnc3ccccc32)nc(C)n1 | 14.3* | -1.19
CCC1Sc2ccc(S(=O)(=O)N(CC)c3ccccc3)cc2NC1=O (configuration not stated) | -0.45 | /
COC(=O)c1ccccc1NC(=O)CC1NCCNC1=O (configuration not stated) | / | -1.82
Cc1nc2nc(-c3ccco3)[nH]n2c(=O)c1Cc1ccccc1 | 1.08 | 12.6*
COc1cc2c(NC3CCN(C)CC3)nc(N3CCCN(C)CC3)nc2cc1OCCCN(C)C | 12.4* | /
O=C(c1ccco1)N1CCN(S(=O)(=O)c2ccc(F)cc2)CC1 | 16.6* | /
COc1ccc(OC)c(C2OC(COc3ccc(Cl)cc3)=NN2C(C)=O)c1 (configuration not stated) | -0.15 | /
O=C(Nc1ccc(Br)cc1F)C1CCN(c2ccc(-c3cccs3)nn2)CC1 | 1.34 | /
